Laboratory results reported in PubChem BioAssay (NCATS).
Inconclusive results are not listed. Entries that show only a call come without a potency. Active and inactive are the calls of the source. Calls follow the shape of the dose curve; as a rule, active = well fitted inhibition curve with a large enough effect; inconclusive = small, poorly fitted or top-dose-only effect; inactive = flat fitted curve, though single readings scatter.
Potency is read from the fitted curve at half-maximal effect.

What follows are molecules tested on CP203 (assay: qHTS profiling for inhibitors of Plasmodium falciparum proliferation (AID 504749; also: nearly all actives have a fitted effect of over 60% in size)). Conditions: P. falciparum in erythrocytes, SYBR Green DNA, 72 h; series mostly up to 28.7 µM.
Source text: NIH National Institute of Allergy and Infectious Diseases [NIAID] NIH Chemical Genomics Center [NCGC] MLPCN Grant: None Assay Provider: Xinzhuan Su, NIAID NCGC Assay Overview: Plasmodium falciparum is a virulent malarial parasite that kills 1-2 million people worldwide each year. Transmitted by mosquitoes, the sporozoite form of the parasite enters the blood stream to infect hepatocytes, where they become merozoites that infect red blood cells (erythrocytes). Within erythrocytes, merozoites begin a […] cycle of growth and division, after which the parasite is released to infect new red blood cells. Gametocytes, which form within erythrocytes as well, circulate in the bloodstream and are ingested by the mosquito, thereby completing the life cycle. To profile malarial isolates for differential chemical responses and to identify inhibitors of malarial growth, an assay that measures P. falciparum growth and replication within erythrocytes was employed. This assay uses a DNA binding fluorescent dye (SYBR Green) to detect parasite DNA following cell lysis. Because mature erythrocytes lack DNA, only Plasmodium-derived DNA is detected.
NCGC Assay Protocol Summary: The SYBR Green viability assay was adapted from a method described previously (Plouffe et al., 2008). For screening 3 ul culture medium was dispensed into 1536 well black clear bottom plates (Aurora Biotechnologies) using a Multidrop Combi (Thermo Fisher Scientific Inc.), 23 nL compounds in DMSO were added by a pin tool (Kalypsys), and 5 ul of erythrocytes infected with P. falciparum (0.3% parasitemia, 2.5% hematocrit final concentration) were added. The plates were incubated at 37 C in a humidified incubator in 5% CO2 for 72 h, and 2 ul lysis buffer (20 mM Tris HCl, 10 mM EDTA, 0.16% saponin, 1.6% triton X, 10X SYBR Green I supplied as 10,000X […] by Invitrogen) was added to each well. The plates were mixed for 25 sec with gentle shaking and incubated overnight at room temperature in the dark. The following morning, fluorescence intensity at 485(14) nm excitation and 535(25) nm emission wavelengths was measured on an EnVision (Perkin Elmer) plate reader. Plate reads were normalized relative to the control inhibitor (0.29 uM artemisinin) and vehicle (DMSO) wells present on each plate and then corrected by an algorithm using vehicle-only control plates at the beginning and end of the compound plate stack.
`CN(C(=O)CCCOc1ccc2[nH]c(=O)ccc2c1)C1CCCCC1` was tested, and the Potency was “inactive”.
`CCN(CC)CCCN(c1ccccc1)C1Cc2ccccc2C1` was tested, and the Potency was 6.75 µM (active).
With `CC(=O)OCC1=C(C(=O)O)N2C(=O)[C@@H](NC(=O)Cc3cccs3)[C@H]2SC1` the Potency was “inactive”.
With `CCn1cc(C(=O)O)c(=O)c2cc3c(cc21)OCO3` the Potency was “inactive”.
With `Nc1ncn([C@@H]2O[C@H](CO)[C@@H](O)[C@H]2O)c(=O)n1` the Potency was “inactive”.
With `COc1cc2c(cc1OC)-c1cc(=Nc3c(C)cc(C)cc3C)n(C)c(=O)n1CC2` the Potency was 7.57 µM (active).
In the case of `COc1ccc([C@@H]2Sc3ccccc3N(CCN(C)C)C(=O)[C@@H]2OC(C)=O)cc1`, the Potency is reported as “inactive”.
For `CN=C(NC#N)NCCSCc1nc[nH]c1C`, the Potency was “inactive”.
With `NC(=Nc1ccccc1)Nc1ccccc1` the Potency was “inactive”.
`C[C@H](CS)C(=O)N1CCC[C@H]1C(=O)O` was tested, and the Potency was “inactive”.
In the case of `CN1C[C@H](C(=O)N[C@]2(C)O[C@@]3(O)[C@@H]4CCCN4C(=O)[C@H](Cc4ccccc4)N3C2=O)C[C@@H]2c3cccc4[nH]cc(c34)C[C@H]21`, the Potency is reported as 10.7 µM (active).
For `COC(=O)[C@@H](N)Cc1ccc(O)c(O)c1`, the Potency was “inactive”.
`CN(C)CCCN1c2ccccc2Sc2ccccc21` was tested, and the Potency was 4.05 µM (active).
For `CCCCOCCOCCOCc1cc2c(cc1CCC)OCO2`, the Potency was “inactive”.
For `Brc1c(NC2=NCCN2)ccc2nccnc12`, the Potency was “inactive”.
For `C[N+](C)(C)CCCCCCCCCC[N+](C)(C)C`, the Potency was 1.69 µM (active).
`CCCCCN(CCCCC)C(=O)C(CCC(=O)O)NC(=O)c1ccc(Cl)c(Cl)c1` (stereo not given) was tested, and the Potency was “inactive”.
For `C[N+](C)(C)CCOC(N)=O`, the Potency was “inactive”.
With `NS(=O)(=O)c1cc2c(cc1Cl)NC(C1CC3C=CC1C3)NS2(=O)=O` (stereo not given) the Potency was “inactive”.
For `CCCOc1ccccc1-c1nc2n[nH]nc2c(=O)[nH]1`, the Potency was “inactive”.
For `O=C(O)CCCCCCCC(=O)O`, the Potency was “inactive”.
In the case of `NCCCNCCSP(=O)(O)O`, the Potency is reported as “inactive”.
`C#CCN(C)CCCOc1ccc(Cl)cc1Cl` was tested, and the Potency was “inactive”.
`CCN1CCC[C@H]1CNC(=O)c1c(O)c(Cl)cc(Cl)c1OC` was tested, and the Potency was “inactive”.
In the case of `CCN(Cc1ccncc1)C(=O)C(CO)c1ccccc1` (stereo not given), the Potency is reported as “inactive”.
`Nc1nc(N)c2nc(-c3ccccc3)c(N)nc2n1` was tested, and the Potency was “inactive”.
With `CCN1CCc2nc(N)oc2CC1` the Potency was “inactive”.
`NC(Cc1ccc(Cl)cc1)C(=O)O` (stereo not given) was tested, and the Potency was “inactive”.
With `Cc1ccc(=O)n(-c2ccccc2)c1` the Potency was “inactive”.
For `COCC(=O)O[C@]1(CCN(C)CCCc2nc3ccccc3[nH]2)CCc2cc(F)ccc2[C@@H]1C(C)C`, the Potency was 1.9 µM (active).
`Cc1nc2c([nH]1)c(=O)n(C)c(=O)n2Cc1ccco1` was tested, and the Potency was “inactive”.
In the case of `CN1CCN(C2=Nc3ccccc3Oc3ccc(Cl)cc32)CC1`, the Potency is reported as “inactive”.
For `O=C(CCNNC(=O)c1ccncc1)NCc1ccccc1`, the Potency was “inactive”.
In the case of `CN(C)C(=O)Oc1ccc[n+](C)c1`, the Potency is reported as “inactive”.
In the case of `CCNC(=O)N1CCN(CCCC(c2ccc(F)cc2)c2ccc(F)cc2)CC1`, the Potency is reported as 6.75 µM (active).
For `CN1CCN(CC(=O)N2c3ccccc3C(=O)Nc3cccnc32)CC1`, the Potency was “inactive”.
`CCN(CC)CC(=O)Nc1c(C)cccc1C` was tested, and the Potency was “inactive”.
`CCOC(=O)c1cnc2c(cnn2CC)c1NN=C(C)C` was tested, and the Potency was “inactive”.
For `C=CCc1ccccc1OCC(O)CNC(C)C` (stereo not given), the Potency was 10.7 µM (active).
`CC(=O)[C@@]1(O)CC[C@H]2[C@@H]3CCC4=CC(=O)CC[C@]4(C)[C@H]3CC[C@@]21C` was tested, and the Potency was “inactive”.
